Reference: PubChem BioAssay AID720566 (Broad Institute, 2013)
Measured potencies and affinities stand elsewhere. Activity calls are given as the source filed them.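 How the source made its calls: active means in all runs, an absorbance decrease of 25% or more of the average positive control decrease; inconclusive means runs conflict, with both active and inactive results; inactive means all runs inactive, opposite-direction effects included.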

Biological target: Protein disulfide-isomerase A6 (Homo sapiens) (UniProt Q15084)
Sequence (Q15084 whole entry, looked up): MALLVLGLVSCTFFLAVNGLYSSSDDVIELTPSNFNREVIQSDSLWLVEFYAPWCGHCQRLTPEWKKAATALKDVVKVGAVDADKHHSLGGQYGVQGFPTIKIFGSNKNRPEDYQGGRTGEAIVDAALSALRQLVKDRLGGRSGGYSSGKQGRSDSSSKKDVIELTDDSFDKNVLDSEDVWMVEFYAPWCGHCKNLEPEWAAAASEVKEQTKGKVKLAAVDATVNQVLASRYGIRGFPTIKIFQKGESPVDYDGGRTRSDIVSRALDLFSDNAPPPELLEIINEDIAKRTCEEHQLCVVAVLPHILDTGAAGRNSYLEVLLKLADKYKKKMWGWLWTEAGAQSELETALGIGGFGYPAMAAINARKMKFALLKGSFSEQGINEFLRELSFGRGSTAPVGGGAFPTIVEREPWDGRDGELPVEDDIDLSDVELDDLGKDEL
Test: inhibitors of ERp5-mediated insulin aggregation, dose response, biochemical, turbidity, absorbance 650 nm, cherry-picked samples (AID 720566);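 further: negative values mean less insulin aggregation so ERp5 inhibition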
Conditions: Recombinant ERp5 insulin aggregation; series mostly up to 35 µM; activity change, negative = inhibition: at the top concentration

Activity change, negative = inhibition, inactive:
CCN(CC)S(=O)(=O)c1cc(NC(=O)c2ccc(-n3cncn3)c([N+](=O)[O-])c2)ccc1C -4.42%
C[C@@H]1CN([C@@H](C)CO)C(=O)c2cc(NC(=O)Nc3ccc4c(c3)OCO4)ccc2O[C@@H]1CN(C)Cc1ccc(C(=O)O)cc1 -9.55%
CCCNC(=O)C[C@@H]1C[C@@H]2c3cc(NS(C)(=O)=O)ccc3O[C@@H]2[C@H](CO)O1 1.83%
O=C1[C@@H](c2ccccc2)CC[C@@H]2C=CC[C@H]3CCN1[C@@H]32 -1.07%
CC(=O)Nc1ccc2c(c1)C(=O)N(C)[C@@H]1CC[C@@H](CC(=O)NCC3CC3)O[C@H]1CO2 4.34%
C[C@@H]1CN([C@H](C)CO)C(=O)c2cccc(NC(=O)Nc3cccc4ccccc34)c2O[C@@H]1CN(C)C(=O)Nc1ccc(C(F)(F)F)cc1 -7.04%
Cn1c(COc2ccccc2)nnc1SCC(=O)Nc1nnc(C2CC2)s1 20%
CCc1csc(CCNC(=O)C2CCC(=O)N(CCc3cccc(F)c3)C2)n1 (configuration not stated) -8.21%
Cc1ccc2nc(-c3cccc(Br)c3)c(Cc3cccc(Cl)c3)n2c1 -4.19%
C[C@@H]1CN([C@H](C)CO)C(=O)c2cc(NC(=O)Nc3ccc(F)cc3)ccc2O[C@H]1CN(C)Cc1ccc(-c2ccccc2)cc1 0.559%
CN(C)C(=O)C[C@H]1C[C@H]2c3cc(NS(C)(=O)=O)ccc3O[C@H]2[C@H](CO)O1 -4.66%
C[C@@H]1CN([C@H](C)CO)C(=O)Cc2cc(NC(=O)Nc3cccc4ccccc34)ccc2O[C@@H]1CN(C)Cc1ccc(C(F)(F)F)cc1 5.59%
